The record followed here is PubChem BioAssay AID1578 (Sanford-Burnham Center for Chemical Genomics, 2009).

SMILES strings stand for the structures. Where “and” joins values, the source holds several entries; their conditions need not be identical. Identical values can stand only once. The whole screen tested about 290,000 compounds, of which about 3,000 (1%) were called active. The sample holds actives, similar compounds and a random draw of the others, so the mix is not that of the screen. No stated cut-off is given here; in the data, active means inhibition mostly above about 36% (no sharp cut-off); inactive means mostly below about 34%. More than one record can exist for a structure, and the calls need not agree.

This assay in a line: inhibition of NOD1-driven NF-kB reporter – cell-based, luminescence, uHTS, primary screen (AID 1578).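 Further: HEK-293T reporter cells stimulated with the NOD1 agonist gamma-tri-DAP.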 To be noted: NOD1-driven NF-kB luciferase reporter cells, at 4 µM, stronger effect = higher value. Background: A reporter such as luciferase makes a cellular process visible.
What is called inhibition is the relative decrease from the control value, in per cent. For the compound `O=C(CN1C(=O)COc2ccccc21)NCCN1CCOCC1`, the inhibition was -38% (inactive).

On to `COc1ccc(-c2onc3ccc(Cl)cc23)cc1`, for which the inhibition is -9.1% (inactive).

As to `CCOc1ccc2c(c1)C(C)=CC(C)(C)N2S(=O)(=O)c1ccc(NC(C)=O)cc1`, the inhibition is 74.1% (active).

On to `CC(/C=C1\SC(=S)N(CC(=O)O)C1=O)=C\c1ccccc1`, for which the inhibition is -14.7% (inactive).

`Cc1sc(NC(=O)c2ccccc2)c(C#N)c1-c1ccccc1`: the inhibition is -17.1% (inactive).

Regarding `CN(NS(=O)(=O)c1ccc(Cl)cc1)c1nc(C(F)(F)F)nc2ccccc12`, the inhibition is 26% (inactive).

For the compound `Cc1ccc(CCNC(=O)C23C[C@H]4C[C@@H](C2)CC(n2nnc(C)n2)(C4)C3)cc1`, the inhibition was -3.3% (inactive).

`Fc1ccccc1Cc1nnc2n1N=C(c1ccc(Cl)cc1)CS2`: the inhibition was -16% (inactive).

`CCN(CC)CCNC1=CC(=O)OC12CCCCC2`: the inhibition was -19.3% (inactive).

Take `COc1ccc(-c2nnn(CC(=O)c3ccccc3)n2)cc1OC`: the inhibition was -8.9% (inactive).

On to `C/C(=N/OCC(=O)NCCCCCCNC(=O)CO/N=C(/C)c1cccs1)c1cccs1`, for which the inhibition was -2.7% (inactive).

For `CC1CCCC(NC(=O)Cc2ccc(Br)cc2)C1C` (centres undefined), the inhibition was -21.4% (inactive).

With `O=C(Nc1sc2c(c1C(=O)O)CCC2)c1ccccc1`, the inhibition is 26.9% (inactive).

In the case of `COc1ccc(OCC(=O)Nc2ccc(NC(=O)c3ccccc3Cl)c(OC)c2)cc1`, the inhibition is -16.9% (inactive).

As for `COc1cccc(N2CCN(c3nc(C)c(C)c(=O)[nH]3)CC2)c1`, the inhibition is -29.1% (inactive).

As for `COc1ccc(-c2noc(N3CCC(C(=O)NCc4ccc(F)cc4)CC3)n2)cc1`, the inhibition is -38.2% (inactive).

Regarding `CC(C)=C(C#N)c1nc2ccccc2s1`, the inhibition is -26.3% (inactive).

For the compound `COc1cc(C=Nc2cccc(C)c2)c(O)c([N+](=O)[O-])c1`, the inhibition was -20.1% (inactive).

`CCOC(=O)c1cnc2ccc(OCC)cc2c1NCc1ccccc1OC`: the inhibition was 72.7% (active).

As to `O=C(O)CSc1cccc2cccnc12`, the inhibition is 36% (inactive) and 65.2% (active).

Turning to `Cn1nnc(NC(=O)c2ccc([N+](=O)[O-])cc2Cl)n1`, the inhibition is 11.3% (inactive).

`COc1ccccc1CNC(=O)c1ccoc1C`: the inhibition was 47.6% (active).

As to `Cc1cc(SCC(=O)c2cccs2)n2nc(C)c(-c3ccccc3)c2n1`, the inhibition is 20.3% (inactive).

For the compound `CSc1ccc(/C=C/C(=O)OCC(=O)N(C)CCC#N)cc1`, the inhibition was -23% (inactive).

With `COc1ccc(N2CCN(C(CNC(=O)C(=O)NCc3ccc4c(c3)OCO4)c3ccco3)CC2)cc1` (centres undefined), the inhibition was -7.2% (inactive).

For `COc1ccc(Nc2nc(C)nc3c2nnn3Cc2ccccc2)cc1OC`, the inhibition was 0% (inactive).

As for `CCO[C@@H]1OC(C(=O)N2CCOCC2)=C[C@H](C)[C@H]1CCCO`, the inhibition was -28.1% (inactive).

With `NC(=O)N1N=C2/C(=C/c3ccccc3)CCCC2C1c1ccccc1` (centres undefined), the inhibition was -6.2% (inactive).

Consider `Cc1cccc(Cc2cnc(NC(=O)c3ccc(C)o3)s2)c1`, for which the inhibition is -34.8% (inactive).

In the case of `Cc1cc(/C=N/Nc2ccc([N+](=O)[O-])cn2)c(C)n1-c1ccccc1`, the inhibition is -31.3% (inactive).

As to `Fc1ccc(NC(=S)Nc2cccnc2)cc1Cl`, the inhibition was -27% (inactive).

On to `CN1C=CC(=C2C(=O)c3ccccc3C2=O)C=C1`, for which the inhibition was -58.3% (inactive).

As for `COc1cc(C(=O)NCc2ccc(-c3nc4ccccc4s3)cc2)cc(OC)c1OC`, the inhibition was -45% (inactive).

In the case of `CCN(CC)CCCNC1=C(Cl)C(=O)c2ccccc2C1=O`, the inhibition is 98.9% (active).

`Oc1ccccc1/C=N/NC(=S)NC1CC2C=CC1C2` (centres undefined): the inhibition is -1.4% (inactive).

As to `O=C(Cc1c[nH]c2ccccc12)Nc1ccc(N2CCOCC2)cc1`, the inhibition is -30.3% (inactive).

On to `CC(=O)Nc1ccc(OC(=O)c2cc3cc(Br)ccc3oc2=O)cc1`, for which the inhibition is 7.6% (inactive).

For the compound `CC1CN(CCc2ccccc2)c2nc3c(c(=O)n(C)c(=O)n3C)n2C1` (centres undefined), the inhibition is -12.5% (inactive).

For the compound `FC(F)(F)c1cnc(NNC(=S)Nc2ccc(Cl)cc2)c(Cl)c1`, the inhibition was 104% (active).

Consider `Nc1nnc(SCc2nnc(-c3ccccc3)o2)s1`, for which the inhibition was -21% (inactive).

For the compound `O=C(Cc1n[nH]c(=O)c2ccccc12)Nc1cccc(S(=O)(=O)N2CCCC2)c1`, the inhibition is 0.5% (inactive).

Take `CCCC(C)c1nc(C(N)=O)c2[nH]c(=O)n(-c3ccc(OC)c(OC)c3)c2n1` (centres undefined): the inhibition was -11.9% (inactive).

Turning to `COCC(=O)OCn1nnc2ccccc2c1=O`, the inhibition was 3.6% (inactive).

Regarding `CCC(CO)[n+]1c(C)cc(/C=C2\Sc3ccccc3N2Cc2ccccc2)cc1C` (centres undefined), the inhibition was 75.9% (active).

For the compound `O=C(O)c1cccc(NC(=S)N/N=C/c2ccccn2)c1`, the inhibition was 68.3% (active).

`COc1ccc(-c2csc(NC(=O)c3cccs3)c2C(=O)O)cc1OC`: the inhibition is -46.6% (inactive).

As to `CC(C)(C)c1ccc(-c2noc(-c3ccno3)n2)cc1`, the inhibition is -6.3% (inactive).

`CCCC/C(O)=C1\C(=O)CCCC1=NCCc1c(C)[nH]c2ccc(OC)cc12`: the inhibition was -7.7% (inactive).

For the compound `COc1ccccc1NC(=O)c1sc2ncn(Cc3ccc(C)cc3)c(=O)c2c1C`, the inhibition is -43.8% (inactive).

Regarding `COC(=O)c1ccccc1NC(=O)CSc1n[nH]c(-c2ccco2)n1`, the inhibition is -8.4% (inactive).

Take `O=C(Nc1ccc(-c2nc3ccccc3o2)cc1)c1cccnc1`: the inhibition was -1.6% (inactive).

`C[C@@H](CN=[N+]=[N-])CN1CC[C@H](C(C)(C)C)CCC1=O`: the inhibition was -15.8% (inactive).

Turning to `CC(=O)Nc1ccccc1NC(=O)c1ccccc1-c1ccccc1`, the inhibition was 73% (active).

For the compound `O=S(=O)(CC(CN1CCCCC1)N1CCCCC1)c1ccc2ccccc2c1` (centres undefined), the inhibition was -6.3% (inactive).

With `O=C(CN1C(=O)CCSc2ccc(S(=O)(=O)N3CCCC3)cc21)Nc1ccccc1Cl`, the inhibition is -4.7% (inactive).

On to `Cc1ccccc1-n1nc2c(c1NC(=O)c1c(-c3ccccc3Cl)noc1C)CS(=O)(=O)C2`, for which the inhibition is -10.3% (inactive).

Turning to `COc1ccc(OC)c(/C=N\NC(=O)c2c(C)nc3cc(C)ccn23)c1`, the inhibition was -8.5% (inactive).

Turning to `N#C/C(=C\c1ccc([N+](=O)[O-])cc1)c1nc(C2CC2)cs1`, the inhibition is -14.9% (inactive).

For `c1ccc(C(c2nnnn2C2CCCC2)N2CCN(c3nc4ccccc4s3)CC2)cc1` (centres undefined), the inhibition was 8.2% (inactive).

As for `CCOC(=O)Cc1csc(NC(=O)CSc2ncnc3c2cnn3-c2ccccc2Cl)n1`, the inhibition is -4.7% (inactive).

As to `Fc1cccc(Cl)c1CNC(c1ccccc1)c1ccccc1`, the inhibition is 9.2% (inactive).

On to `COC(=O)c1ccc(COc2ccc(/C=C/C(=O)c3ccc(OC)c(CSCC(=O)O)c3)cc2OC)cc1`, for which the inhibition is 49.5% (active).

With `Cc1nc2c(ccc3nc(NC(=O)Cc4cccc5ccccc45)sc32)s1`, the inhibition was -33% (inactive).

Take `CN(C)Cc1ccc(CNC(=O)COc2ccc3ccccc3c2)cc1`: the inhibition is -35.8% (inactive).

As for `O=C(O)COc1ccccc1C(Nc1cccnc1)c1cc(Cl)c2cccnc2c1O` (centres undefined), the inhibition was -3.2% (inactive).

Regarding `Cc1ccc2nc(SCc3ccccc3)c(C=O)c(=O)n2c1`, the inhibition was -41.8% (inactive).

For the compound `CC1=NN(c2ccccc2)C(=O)C1=C(C)C`, the inhibition is -15.5% (inactive).

Regarding `COc1cccc(CN2CCN(C(=S)NCc3ccc(Cl)cc3)CC2)c1`, the inhibition was -10.4% (inactive).

Regarding `N#C/C(=C\C=C\c1ccccc1[N+](=O)[O-])C(=O)NCc1ccccc1`, the inhibition was 97.3% (active).

`O=C(c1c[nH]c2ccccc12)C(Cl)c1ccccc1` (centres undefined): the inhibition is 96.9% (active).

`O=C(O)CCn1[nH]c(=O)c2ccccc2c1=O`: the inhibition is -7.7% (inactive).

In the case of `COc1cc(/C=C/C(=O)O)cc(S(=O)(=O)N2CCc3ccccc3C2)c1OC`, the inhibition is -13.2% (inactive).

As to `COc1c(Cl)cc(Cl)cc1C(=O)Nc1ccc(NC(C)=O)cc1`, the inhibition was -17.9% (inactive).

With `COc1ccccc1NC(=O)CN1CCN(CC(=O)Nc2ccccc2Cl)CC1`, the inhibition is -18.4% (inactive).

Take `CCn1nc(C)c(NC(=O)/C=C/c2cnn(C)c2C)c1C`: the inhibition was 11% (inactive).

For the compound `Fc1cccc2sc(Nc3nnc(-c4ccco4)o3)nc12`, the inhibition was 104% (active).

Consider `N#Cc1c(Nc2ccccc2)sc(C(=O)c2ccccc2)c1N`, for which the inhibition is 0.9% (inactive).

As to `O=C(Cc1cccc2ccccc12)N/N=C1\CCCc2ccccc21`, the inhibition is 13% (inactive).

As to `C/C(=N\NC(=O)c1ccc(-c2ccccc2)cc1)c1ccco1`, the inhibition was -46.6% (inactive).

Take `COc1cccc(OCC(O)CN2CCN(c3ccccc3)CC2)c1` (centres undefined): the inhibition is 2.2% (inactive) and -2.1% (inactive).

Take `N#C/C(=C(/O)COC(=O)c1cccnc1Cl)c1nc2ccccc2[nH]1`: the inhibition is -23.4% (inactive).

Regarding `O=S(=O)(Nc1cccc(-c2cn3cccnc3n2)c1)c1ccccc1`, the inhibition was 36.4% (inactive).

For `CC1CCc2nc(NC(=O)c3ccco3)sc2C1` (centres undefined), the inhibition is 42.5% (active).

On to `CC(C)(C)c1ccc(NC(=O)COc2ccc(-n3ccnc3)cc2)cc1`, for which the inhibition was 74.6% (active).

Take `CCOC(=O)CN1C(=O)S/C(=C/c2ccco2)C1=O`: the inhibition is -37.3% (inactive).

In the case of `COc1ccc(C(=O)N/C(=C/c2cccs2)c2nc3ccccc3[nH]2)cc1OC`, the inhibition was -5.7% (inactive).

With `Cc1nnc(Nc2ccc(Cl)cc2)n(N)c1=O`, the inhibition is -7% (inactive).

With `CC(=O)c1cccc(NC(=O)C2C(c3ccccc3)C2(Cl)Cl)c1` (centres undefined), the inhibition is -15.1% (inactive).

For `Cc1cc(/C=C2\Cc3ccccc3C2=O)c(C)n1-c1ccccc1`, the inhibition is 63.8% (active).

Turning to `COC(=O)[C@@H](NC(=O)NCc1cccs1)C(C)C`, the inhibition is 8.6% (inactive).

On to `CCn1c(C)cc(/C=C2\NC(=O)N(CC(=O)Nc3cccc(C)c3)C2=O)c1C`, for which the inhibition is 9.5% (inactive).

`Cc1nn(C)cc1-c1n[nH]c(=S)n1-c1ccc(F)cc1`: the inhibition is -1.9% (inactive).

Turning to `O=C1CCc2cc(S(=O)(=O)NC(Cc3ccccc3)C(=O)NC3CCCC3)ccc2N1` (centres undefined), the inhibition is -11.4% (inactive).

As to `C[n+]1c2n(c3ccccc31)N=C(c1ccccc1)CS2`, the inhibition is 5% (inactive) and 22.1% (inactive).
